This note sets out measurements from PubChem BioAssay AID1259318 (Sanford-Burnham Center for Chemical Genomics, 2017).

The structures appear in SMILES notation. The campaign covered roughly 370,000 compounds. About 3,000 (0.81%) were called active.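 The calls were made as follows: active = activity above about 14% (limit read from the data; passing the limit was not always enough); inactive = the rest.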 This excerpt belongs to a sample that is enriched for actives.

The target of the experiment is Nuclear receptor subfamily 1 group D member 1 (Homo sapiens) (UniProt P20393). The experiment is described as follows: Rev-erbα–DNA interaction modulation – biochemical, FITC-DNA, fluorescence polarization, uHTS, primary screen (AID 1259318).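 Also: 0% = DMSO wells with 35 nM protein and 100% = DMSO wells with 750 nM protein.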 Conditions: Rev-erbα–FITC-DNA binding, 90 min, at 10 µM, active compounds read high. A general note: In fluorescence polarisation assays a small probe gives low polarisation when free and higher when bound to something large.
Sequence of Nuclear receptor subfamily 1 group D member 1 (Homo sapiens) (P20393 whole entry, looked up): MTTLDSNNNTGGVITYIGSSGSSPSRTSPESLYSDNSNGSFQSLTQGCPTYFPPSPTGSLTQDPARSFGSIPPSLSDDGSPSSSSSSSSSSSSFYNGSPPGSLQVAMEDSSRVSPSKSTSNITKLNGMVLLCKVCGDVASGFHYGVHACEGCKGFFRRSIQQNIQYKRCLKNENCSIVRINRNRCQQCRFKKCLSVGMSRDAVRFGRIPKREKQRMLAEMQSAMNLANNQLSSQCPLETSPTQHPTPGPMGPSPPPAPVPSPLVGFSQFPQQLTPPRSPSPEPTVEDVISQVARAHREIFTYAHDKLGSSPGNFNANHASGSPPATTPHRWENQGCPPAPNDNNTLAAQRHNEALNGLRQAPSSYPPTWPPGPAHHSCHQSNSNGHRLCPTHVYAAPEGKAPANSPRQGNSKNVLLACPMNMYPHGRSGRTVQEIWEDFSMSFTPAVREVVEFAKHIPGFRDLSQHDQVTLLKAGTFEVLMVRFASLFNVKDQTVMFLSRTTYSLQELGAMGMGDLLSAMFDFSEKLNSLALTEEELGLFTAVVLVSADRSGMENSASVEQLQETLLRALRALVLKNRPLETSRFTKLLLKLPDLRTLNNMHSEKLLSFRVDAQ
Take `COc1ccc(-n2c(SCC(=O)Nc3ccc(C)c(Cl)c3)nc3ccccc3c2=O)cc1`: the activity is -4.51% (inactive). In the case of `COc1ccc(S(=O)(=O)N2CCN(c3cnccn3)CC2)cc1`, the activity was 0.63% (inactive).

`CCCCCCNC(=O)CSc1nccn1Cc1ccccc1`: the activity was 1.93% (inactive). The figure for `COC(=O)[C@]12CCCCC=C1N(Cc1ccccc1)C(=O)[C@H](CC(=O)NCc1ccc(C)o1)C2` is -2.87% (inactive); for `COc1ccc(C(=O)COC(=O)C(O)c2ccccc2)c(OC)c1` (configuration not stated) it is 7.39% (inactive); for `Cc1nn2c(NCCN(C)C)c3c(nc2c1-c1ccccc1)CCC3` it is -0.8% (inactive).

Take `CCN(CCCNC(=O)c1ccc2c(c1)NC(=O)CN2C)c1cccc(C)c1`: the activity was -3.82% (inactive). Under `COC(=O)c1ccc(CN2CCCC(C(=O)Nc3cccc(-n4cnnn4)c3)C2)cc1` (configuration not stated) stands 1.49% (inactive); under `O=C(COC(=O)c1cccc(Br)c1)Nc1cccc2c1C(=O)c1ccccc1C2=O`, 114% (active); under `CC(C)(C)OC(=O)C[C@@H]1C/C=C\C[C@H](CC(=O)N[C@@H](CO)Cc2ccccc2)C(=O)N[C@H](Cc2ccccc2)COC1=O`, -3.46% (inactive).

Consider `CCOC(=O)c1sc(=NC(=O)c2ccc(Br)cc2)n(C)c1C`, for which the activity was 51.4% (active). Take `Cc1cccc([C@@H]2[C@@H]3C(=O)N(C)C(=O)[C@@H]3[C@@H]3C(=O)Nc4ccccc4C(=O)N23)c1`: the activity is 1.77% (inactive). For `Cc1cc(Br)ccc1NC(=O)c1cnc(N2CCN(c3ccccn3)CC2)c2ccccc12`, the activity was 0.52% (inactive).

Take `CCC(=O)Nc1ccc2c(c1)C(=O)N(C)[C@@H]1CC[C@@H](CC(=O)NCCc3ccccc3)O[C@H]1CO2`: the activity is 15.2% (inactive). Under `COc1ccc(CN(CCN2CCOCC2)C(=O)c2ccc(C)cc2)cc1OC` stands -7.19% (inactive); under `O=C(CCC(=O)c1cccs1)NC1CCCCCC1`, 3.87% (inactive). Under `COC(=O)[C@@]12C[C@@H](CC(=O)NCCCCc3ccccc3)C(=O)N(CCc3ccc(OC)c(OC)c3)C1=CCC(C)(C)C2` stands 0.11% (inactive); under `CN(C)CCc1c[nH]c2ccc(Cn3cncn3)cc12`, -0.58% (inactive); under `CCCCNC(=O)CSc1nc2n[nH]c(C)c2c(=N)n1-c1cccc(Cl)c1C`, 23.1% (active). As for `O=C(c1cccc(Br)c1)N1CCN(C2=NS(=O)(=O)c3ccccc32)CC1`, the activity was 1% (inactive). The figure for `CN(C)S(=O)(=O)c1ccc(N2CCCC2)c(C(=O)Nc2cccc(F)c2)c1` is 6.34% (inactive). The figure for `C[n+]1ccc(/C=C/c2c[nH]c3ccccc23)cc1` is 169% (active). Consider `COc1ccccc1C(=O)Nc1ccnn1C1CCN(Cc2cnn(C)c2)CC1`, for which the activity was 4.21% (inactive). The figure for `COc1ccc(CCNc2cc(C)nc3c(-c4ccc(Cl)cc4)c(C)nn23)cc1OC` is 7% (inactive); for `COc1ccc(CCNC(=O)CSc2nc(C)nc3c2oc2ccccc23)cc1OC` it is -3.78% (inactive). Under `Cc1ccc(C(=O)C2CCN(CC(=O)NCCC(C)C)CC2)cc1` stands -0.72% (inactive). For the compound `Cc1cccc(C(=O)Nc2ccccc2C(=O)NCc2cccnc2)c1`, the activity was 0.06% (inactive). The figure for `CC(NC(=S)Nc1ccccc1)C(c1cccs1)N1CCOCC1` (configuration not stated) is 4.26% (inactive); for `CN(CC(=O)NCCc1ccc(F)cc1)CC(=O)Nc1ccc(F)c(F)c1F` it is -0.12% (inactive); for `Cc1ccc(NC(=O)c2cc(C)nn2-c2ccccc2)c(C)c1` it is 2.36% (inactive). As for `CCOC(=O)c1c(NC(=O)C2CC=CCC2C(=O)O)sc(C)c1CC` (configuration not stated), the activity was -10.6% (inactive). The figure for `O=C(NC1CC1)C(Cc1ccccc1)NS(=O)(=O)c1ccccc1F` (configuration not stated) is 3.33% (inactive). Under `Cn1c(=O)n(C)c2cc(/C=N/NC(=O)c3cccc(Br)c3)ccc21` stands 49.2% (active). In the case of `O=C(C1CCN(S(=O)(=O)Cc2ccccc2)CC1)N1CCCc2ccccc21`, the activity is -2.58% (inactive).

For `Oc1ccc2ccc3cccc[n+]3c2c1`, the activity is 34.3% (active).

For the compound `COc1ccc(CN2C/C(=C/c3ccccc3)N3C(=O)C[C@@H](c4ccccc4)N=C23)c(OC)c1`, the activity was -2.77% (inactive). Under `Cc1nc(CNc2ncnc3ccc(-c4ccc5c(c4)OCO5)cc23)cs1` stands -0.38% (inactive); under `Cc1cc(=O)oc(C)c1C(=O)NC1CC(C)(C)NC(C)(C)C1`, -3.78% (inactive); under `O=C1CCCC2=C1C(c1ccccc1)n1c(s/c(=C/c3cccc(F)c3)c1=O)=N2` (configuration not stated), 35% (active). Turning to `O=C(CN1CCN(S(=O)(=O)c2ccc(F)cc2)CC1)NC1CC1`, the activity is 6.03% (inactive). Under `COCc1cc(C)nc(Nc2cc(C)ccc2C)c1C#N` stands 1.3% (inactive); under `O=C(CCn1c(=S)[nH]c2cc3c(cc2c1=O)OCO3)NCc1ccc(Cl)cc1`, 21.7% (active).

For `CC(NCc1ccco1)C(=O)N1CCCCC1` (configuration not stated), the activity was -4.97% (inactive).

For the compound `Nc1cccc(OCCCCCOc2cccc(N)c2)c1`, the activity was 5% (inactive).

Regarding `Cc1ccc(-n2c(C)cc(/C=C(\C#N)C(=O)NCC3CCCO3)c2C)cc1` (configuration not stated), the activity was -8.1% (inactive). The figure for `COc1ccc(N(CC(=O)Nc2cccc3ccccc23)S(C)(=O)=O)c(OC)c1` is 0.94% (inactive). Under `Cc1ccc(NS(=O)(=O)c2cc3c(cc2Br)NC(=O)CO3)cc1C` stands 23.4% (active). Under `COc1ccc(CNS(=O)(=O)c2cc(Br)ccc2Br)cc1` stands 6.25% (inactive).

Take `O=C(COc1ccccc1O)NC1CCCC1`: the activity was 2.25% (inactive). The figure for `O=C(CSc1nnc(-c2cccc(Cl)c2)n1Cc1ccco1)Nc1ccc(OCc2ccccc2)cc1` is 4.77% (inactive); for `CCc1c(-c2ccc(F)cc2)ncn1Cc1cccc(-c2ccccc2)c1` it is -5.19% (inactive). The figure for `CCCC1O[C@@H]2CC3C4CCC5=CC(=O)C=CC5(C)C4[C@@H](O)CC3(C)[C@]2(C(=O)CO)O1` (some centres not stated) is 3.39% (inactive); for `O=C(Nc1cccc(Cl)c1)OC1CC2CC1[C@H]1CCCCN1[C@H]2Cc1ccccc1` (some centres not stated) it is 0.26% (inactive). Under `CCCCOc1ccc(N(CC(=O)NC(C)C)C(=O)CCC(=O)Nc2ccccn2)cc1` stands -9.8% (inactive); under `Cc1ccc(S(=O)(=O)c2nnn3c2nc(N2CCN(c4ccccn4)CC2)c2ccccc23)cc1`, 87.8% (active).

Consider `C=CCC1(CC=C)CCCN1C(=O)c1cc(COc2ccc(-n3cncn3)cc2)on1`, for which the activity was 3.62% (inactive). For the compound `CC(=O)c1c(N)n(C)c(=O)n(C)c1=O`, the activity is 5.4% (inactive).
